Data published in the supplement of paper PMC10849652.
The full data set covers some 8,800 targets. This sample favours those with a hit. About 0.5% of all pairs of compound and target were hits. Values without a mark were called inactive.

Legend:
Assay in all cases: log2 fold change, soluble protein after heating vs DMSO (PISA); higher = thermal stabilisation; K562 lysate, 10 uM; active = over 0.2 and 3.5 SD of the protein, either way, in both replicates (recomputed)
lapatinib = compound: CS(=O)(=O)CCNCc1ccc(-c2ccc3ncnc(Nc4ccc(OCc5cccc(F)c5)c(Cl)c4)c3c2)o1 [lapatinib]
How it was run: (§1)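 The values are log-two fold changes in thermal stability compared with solvent controls and come from duplicates. They were obtained by TMTpro 16plex LC-MS/MS, with channel sums equalised, on the supernatant after 21,000xg for 90 min. That supernatant came from crude K562 extract at 1 mg/mL protein treated with 10 μM compound for 30 min, heated for 3 min across 48°C-58°C, pooled and brought to 0.5% NP-40 at 4°C.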

pictilisib = compound: CS(=O)(=O)N1CCN(Cc2cc3nc(-c4cccc5[nH]ncc45)nc(N4CCOCC4)c3s2)CC1 [pictilisib]
How it was run: as §1

crizotinib = compound: C[C@@H](Oc1cc(-c2cnn(C3CCNCC3)c2)cnc1N)c1c(Cl)ccc(F)c1Cl [crizotinib]
How it was run: as §1

[1] = compound: C[C@H](C1=CC=C(C=C1)C(=O)NC2=C3C=CNC3=NC=C2)N
How it was run: as §1

duvelisib = compound: C[C@H](Nc1ncnc2nc[nH]c12)c1cc2cccc(Cl)c2c(=O)n1-c1ccccc1 [duvelisib]
How it was run: as §1

gandotinib = compound: Cc1cc(Nc2cc(CN3CCOCC3)c3nc(C)c(Cc4ccc(Cl)cc4F)n3n2)n[nH]1 [gandotinib]
How it was run: as §1

tozasertib = compound: Cc1cc(Nc2cc(N3CCN(C)CC3)nc(Sc3ccc(NC(=O)C4CC4)cc3)n2)n[nH]1 [tozasertib]
How it was run: as §1

doramapimod = compound: Cc1ccc(-n2nc(C(C)(C)C)cc2NC(=O)Nc2ccc(OCCN3CCOCC3)c3ccccc23)cc1 [doramapimod]
How it was run: as §1

bafetinib = compound: Cc1ccc(NC(=O)c2ccc(CN3CC[C@H](N(C)C)C3)c(C(F)(F)F)c2)cc1Nc1nccc(-c2cncnc2)n1 [bafetinib]
How it was run: as §1

[2] = compound: Cc1cccc(CC(=O)N2CCc3c2ccc(-c2cn(C)c4ncnc(N)c24)c3F)n1
How it was run: as §1

nilotinib = compound: Cc1cn(-c2cc(NC(=O)c3ccc(C)c(Nc4nccc(-c5cccnc5)n4)c3)cc(C(F)(F)F)c2)cn1 [nilotinib]
How it was run: as §1

[3] = compound: Cc1nc(Nc2n[nH]c3c2CN(C(=O)N[C@H](CN(C)C)c2ccccc2)C3(C)C)c2sccc2n1
How it was run: as §1

dasatinib = compound: Cc1nc(Nc2ncc(C(=O)Nc3c(C)cccc3Cl)s2)cc(N2CCN(CCO)CC2)n1 [dasatinib]
How it was run: as §1

[4] = compound: Cc1ncc(-c2ccnc(Nc3ccc(S(C)(=O)=O)cc3)n2)n1C(C)C
How it was run: as §1

[5] = compound: Cn1cc(-c2ccc3c(c2)CCN3C(=O)Cc2cccc(C(F)(F)F)c2)c2c(N)ncnc21
How it was run: as §1

quisinostat = compound: Cn1cc(CNCC2CCN(c3ncc(C(=O)NO)cn3)CC2)c2ccccc21 [quisinostat]
How it was run: as §1

tipifarnib = compound: Cn1cncc1[C@@](N)(c1ccc(Cl)cc1)c1ccc2c(c1)c(-c1cccc(Cl)c1)cc(=O)n2C [tipifarnib]
How it was run: as §1

[6] = compound: NC(=O)Nc1cc(-c2cccc(F)c2)sc1C(=O)N[C@H]1CCCNC1
How it was run: as §1

[7] = compound: NC(=O)c1cnc(N[C@@H]2CCCC[C@@H]2N)nc1Nc1cccc(-n2nccn2)c1
How it was run: as §1

[8] = compound: NC1(c2ccc(-c3nc4ccn5c(=O)[nH]nc5c4cc3-c3ccccc3)cc2)CCC1
How it was run: as §1

Sequence of UniProt Q14644 (Q14644 whole entry, looked up): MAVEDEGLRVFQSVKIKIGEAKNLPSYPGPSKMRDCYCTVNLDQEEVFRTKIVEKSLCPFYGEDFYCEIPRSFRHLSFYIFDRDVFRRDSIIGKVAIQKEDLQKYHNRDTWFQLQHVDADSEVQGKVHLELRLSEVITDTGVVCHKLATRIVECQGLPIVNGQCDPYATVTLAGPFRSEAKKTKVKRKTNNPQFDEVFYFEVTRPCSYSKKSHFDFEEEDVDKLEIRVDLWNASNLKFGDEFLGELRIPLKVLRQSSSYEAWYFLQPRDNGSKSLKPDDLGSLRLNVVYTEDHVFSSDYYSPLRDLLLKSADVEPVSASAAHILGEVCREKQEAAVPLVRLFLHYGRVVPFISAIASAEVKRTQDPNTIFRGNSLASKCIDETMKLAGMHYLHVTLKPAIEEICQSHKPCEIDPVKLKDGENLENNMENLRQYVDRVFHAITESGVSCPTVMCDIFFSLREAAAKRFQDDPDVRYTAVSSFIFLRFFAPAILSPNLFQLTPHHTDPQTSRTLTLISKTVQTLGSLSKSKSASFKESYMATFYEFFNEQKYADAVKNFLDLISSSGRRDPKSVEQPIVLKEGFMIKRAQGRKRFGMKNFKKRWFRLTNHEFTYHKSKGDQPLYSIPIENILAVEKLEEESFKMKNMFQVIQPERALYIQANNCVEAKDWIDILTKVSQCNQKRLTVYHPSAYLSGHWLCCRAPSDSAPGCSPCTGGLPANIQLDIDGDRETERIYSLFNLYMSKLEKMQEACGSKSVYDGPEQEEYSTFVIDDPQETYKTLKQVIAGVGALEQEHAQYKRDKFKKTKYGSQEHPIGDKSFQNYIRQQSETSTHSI
Sequence of UniProt P53805 (P53805 whole entry, looked up): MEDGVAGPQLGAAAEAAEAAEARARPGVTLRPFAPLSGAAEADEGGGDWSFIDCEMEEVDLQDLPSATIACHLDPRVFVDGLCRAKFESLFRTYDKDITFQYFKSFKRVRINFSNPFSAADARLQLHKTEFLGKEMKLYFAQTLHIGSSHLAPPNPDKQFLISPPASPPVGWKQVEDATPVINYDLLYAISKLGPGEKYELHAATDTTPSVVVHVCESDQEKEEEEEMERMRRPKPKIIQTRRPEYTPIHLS
Sequence of UniProt P35250 (P35250 whole entry, looked up): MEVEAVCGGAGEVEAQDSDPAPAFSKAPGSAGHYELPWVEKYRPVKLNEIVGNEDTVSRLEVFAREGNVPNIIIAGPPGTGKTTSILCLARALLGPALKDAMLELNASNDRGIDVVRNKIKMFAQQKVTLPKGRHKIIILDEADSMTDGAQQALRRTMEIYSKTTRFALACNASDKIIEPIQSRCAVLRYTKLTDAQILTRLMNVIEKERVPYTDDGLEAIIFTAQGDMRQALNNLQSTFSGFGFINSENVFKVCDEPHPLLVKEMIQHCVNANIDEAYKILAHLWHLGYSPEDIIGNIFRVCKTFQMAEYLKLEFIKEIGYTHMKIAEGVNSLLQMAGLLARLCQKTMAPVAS
Sequence of UniProt Q8TBN0 (Q8TBN0 whole entry, looked up): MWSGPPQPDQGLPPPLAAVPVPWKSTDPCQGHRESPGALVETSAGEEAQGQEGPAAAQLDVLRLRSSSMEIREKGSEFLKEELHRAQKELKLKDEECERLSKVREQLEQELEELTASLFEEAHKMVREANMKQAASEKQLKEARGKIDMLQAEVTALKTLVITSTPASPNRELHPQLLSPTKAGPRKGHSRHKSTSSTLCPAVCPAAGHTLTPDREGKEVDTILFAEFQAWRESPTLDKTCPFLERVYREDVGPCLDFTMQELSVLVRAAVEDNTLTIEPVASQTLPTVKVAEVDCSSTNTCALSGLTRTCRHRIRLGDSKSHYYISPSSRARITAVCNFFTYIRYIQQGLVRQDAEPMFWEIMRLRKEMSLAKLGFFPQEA
Sequence of UniProt P78406 (P78406 whole entry, looked up): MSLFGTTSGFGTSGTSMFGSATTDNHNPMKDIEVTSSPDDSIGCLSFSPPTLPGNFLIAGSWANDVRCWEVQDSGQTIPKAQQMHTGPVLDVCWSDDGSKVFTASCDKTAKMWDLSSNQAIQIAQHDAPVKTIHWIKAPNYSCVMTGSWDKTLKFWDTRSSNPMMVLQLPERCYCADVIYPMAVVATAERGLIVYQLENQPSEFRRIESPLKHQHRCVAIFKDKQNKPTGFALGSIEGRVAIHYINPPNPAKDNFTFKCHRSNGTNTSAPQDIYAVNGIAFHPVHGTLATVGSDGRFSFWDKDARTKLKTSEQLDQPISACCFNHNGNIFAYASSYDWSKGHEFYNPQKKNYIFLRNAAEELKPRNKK
Sequence of UniProt Q05823 (Q05823 whole entry, looked up): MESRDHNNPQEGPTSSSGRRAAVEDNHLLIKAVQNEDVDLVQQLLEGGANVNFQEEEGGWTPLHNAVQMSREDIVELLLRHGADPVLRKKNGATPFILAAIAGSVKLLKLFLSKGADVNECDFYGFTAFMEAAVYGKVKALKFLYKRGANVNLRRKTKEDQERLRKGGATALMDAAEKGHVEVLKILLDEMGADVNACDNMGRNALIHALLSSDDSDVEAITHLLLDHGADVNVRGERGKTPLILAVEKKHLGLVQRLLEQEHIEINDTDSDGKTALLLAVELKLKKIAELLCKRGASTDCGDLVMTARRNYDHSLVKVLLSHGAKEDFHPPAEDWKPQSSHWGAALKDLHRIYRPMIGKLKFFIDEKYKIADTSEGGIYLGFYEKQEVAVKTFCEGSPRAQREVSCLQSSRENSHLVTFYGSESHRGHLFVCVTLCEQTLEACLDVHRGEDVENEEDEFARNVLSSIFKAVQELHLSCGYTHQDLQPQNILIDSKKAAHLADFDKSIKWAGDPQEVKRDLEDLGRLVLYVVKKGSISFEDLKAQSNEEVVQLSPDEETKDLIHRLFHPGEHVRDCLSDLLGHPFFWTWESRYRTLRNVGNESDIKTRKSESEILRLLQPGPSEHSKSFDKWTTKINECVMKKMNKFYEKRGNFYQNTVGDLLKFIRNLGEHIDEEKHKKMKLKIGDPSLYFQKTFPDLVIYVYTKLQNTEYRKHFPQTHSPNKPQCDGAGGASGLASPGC

Target	log2 fold change (lapatinib)	log2 fold change (pictilisib)	log2 fold change (crizotinib)	log2 fold change [1]	log2 fold change (duvelisib)	log2 fold change (gandotinib)	log2 fold change (tozasertib)	log2 fold change (doramapimod)	log2 fold change (bafetinib)	log2 fold change [2]	log2 fold change (nilotinib)	log2 fold change [3]	log2 fold change (dasatinib)	log2 fold change [4]	log2 fold change [5]	log2 fold change (quisinostat)	log2 fold change (tipifarnib)	log2 fold change [6]	log2 fold change [7]	log2 fold change [8]
RCOR3 isoform 3 (UniProt Q9P2K3)	0.016	0.023	0.011	0.014	-0.029	-0.024	0.009	-0.048	-0.035	0.004	-0.016	-0.028	-0.052	0.038	0.01	0.022	0.011	0.03	0.029	0.014
RAE1 (UniProt P78406)	0.055	0.003	0.05	-0.158	-0.063	0.031	-0.071	-0.032	0.235	0.111	-0.093	0.042	0.002	0.012	0.033	0.038	-0.053	0.026	0.024	0.015
RASA3 (UniProt Q14644)	0.08	-0.044	-0.061	-0.049	0.103	-0.026	-0.017	-0.005	-0.198	0.005	0.065	-0.014	-0.144	0.039	0.109	0.062	0.009	0.011	0.012	0.089
RFC2 (UniProt P35250)	-0.004	0.015	-0.046	-0.025	0.025	-0.007	0.005	0.042	-0.074	0.041	0.005	-0.018	-0.027	-0.012	0.062	-0.04	-0.014	0.036	0.014	-0.05
RPL36AL (UniProt Q969Q0)	0.05	0.031	0.216	0.01	-0.033	-0.038	0.047	-0.131	0.137	0.003	0.034	0.038	0.094	0.055	0.04	0.329 (active)	0.058	0.01	-0.026	-0.009
RNASEL (UniProt Q05823)	-0.034	-0.076	-0.04	-0.011	0.007	-0.068	-0.014	-0.007	-0.018	-0.013	-0.034	0.035	-0.014	-0.013	0.02	-0.06	-0.016	0.042	0.026	-0.064
RAB3IL1 (UniProt Q8TBN0)	-0.002	-0.034	-0.023	0	-0.003	-0.014	-0.004	-0.012	0.006	-0.02	-0.025	-0.026	-0.048	0.041	0.017	-0.002	0.037	0.004	0.017	0.033
RCAN1 (UniProt P53805)	-0.017	-0.048	-0.127	-0.088	-0.012	0.041	0.017	-0.039	0.123	-0.03	-0.457 (active)	0.008	0.023	-0.055	0.038	-0.217	0.131	0.117	0.088	0.036
